Read-out in assay [1]: Interleukin-1 alpha (IL1a), IL1A (gene 3552)
The assay can be described thus: BSK_KF3CT_IL1a: BioMAP Diversity Plus: KF3CT Assay for Interleukin-1 alpha (IL1a) Biomarker Activity (AID 2283070). To be noted: primary human keratinocytes with fibroblasts; actives raise or lower the signal. In a few lines: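 Chemicals were dosed onto co-cultured human keratinocytes and foreskin fibroblasts, IL-1a was quantified by ELISA at 24 h, and activity was fitted in both directions relative to DMSO controls.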

Read-out in assay [2]: TIMP metallopeptidase inhibitor 2 (TIMP2), TIMP2 (gene 7077)
The experiment in a line: BSK_KF3CT_TIMP2: BioMAP Diversity Plus: KF3CT Assay for TIMP metallopeptidase inhibitor 2 (TIMP2) Biomarker Activity (AID 2283071). Particulars: primary human keratinocytes with fibroblasts; actives raise or lower the signal. In a few lines:
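Human primary keratinocyte/foreskin fibroblast co-culture dosed with chemical and sampled at 24 h. TIMP-2 levels quantified by ELISA; bidirectional fitting against DMSO negative control as baseline.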

Read-out in assay [3]: Transforming growth factor beta 1 (TGFb1), TGFB1 (gene 7040)
The experiment in a line: BSK_KF3CT_TGFb1: BioMAP Diversity Plus: KF3CT Assay for Transforming growth factor beta 1 (TGFb1) Biomarker Activity (AID 2283072). To be noted: primary human keratinocytes with fibroblasts; actives raise or lower the signal. An outline of the steps:
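Human keratinocyte plus foreskin fibroblast primary co-culture, dosed with chemical for 24 h. TGF-b1 quantified by ELISA. Activity fitted bidirectionally against DMSO negative control as baseline.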

Read-out in assay [4]: C-C motif chemokine 2 (Homo sapiens) (UniProt P13500)
The experiment in a line: BSK_KF3CT_MCP1: BioMAP Diversity Plus: KF3CT Assay for Monocyte Chemoattractant Protein 1 (MCP1/CCL2) Biomarker Activity (AID 2283073). Particulars: primary human keratinocytes with fibroblasts; actives raise or lower the signal. An outline of the steps:
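ELISA read-out of MCP-1, 24 h post-dose, in primary human skin keratinocytes co-cultured with fibroblasts. Parallel SRB staining monitors cytotoxicity; changes fitted both directions relative to DMSO.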

Read-out in assay [5]: Matrix Metallopeptidase 9 (MMP9), MMP9 (gene 4318)
The assay can be described thus: BSK_KF3CT_MMP9: BioMAP Diversity Plus: KF3CT Assay for Matrix Metallopeptidase 9 (MMP9) Biomarker Activity (AID 2283074).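 On AC50: MMP9 protein level quantified by ELISA in the co-culture.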 To be noted: primary human keratinocytes with fibroblasts; actives raise or lower the signal. In a few lines:
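Human keratinocyte/foreskin fibroblast co-culture; compound added; 24 h; MMP-9 by ELISA; bidirectional fit vs DMSO baseline.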

Read-out in assay [6]: urokinase plasminogen activator (uPA), PLAU (gene 5328)
The assay can be described thus: BSK_KF3CT_uPA: BioMAP Diversity Plus: KF3CT Assay for urokinase plasminogen activator (uPA) Biomarker Activity (AID 2283075). Particulars: primary human keratinocytes with fibroblasts; actives raise or lower the signal. In a few lines:
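ELISA readout of uPA, analyzed for signal gain or loss relative to DMSO, from a human primary keratinocyte–foreskin fibroblast co-culture measured 24 h after chemical treatment.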

Read-out in assay [7]: E-selectin (Homo sapiens) (UniProt P16581)
The assay can be described thus: BSK_LPS_Eselectin: BioMAP Diversity Plus: LPS Assay for Eselectin Biomarker Activity (AID 2283077). Particulars: primary human HUVEC with PBMC; actives raise or lower the signal. In a few lines: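 E-selectin ELISA on LPS-stimulated endothelial cell/PBMC co-cultures, read 24 h post-treatment; gains and losses fitted against DMSO. Parallel SRB staining (0.1% SRB after 10% TCA fixation, 560 nm) flags overt cytotoxicity.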

Read-out in assay [8]: Interleukin-8 (IL8), CXCL8 (gene 3576)
The assay can be described thus: BSK_LPS_IL8: BioMAP Diversity Plus: LPS Assay for Interleukin-8 (IL8) Biomarker Activity (AID 2283078). Particulars: primary human HUVEC with PBMC; actives raise or lower the signal. An outline of the steps:
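ELISA read-out of IL-8 after 24 h chemical treatment of LPS-activated endothelial/PBMC human primary co-cultures. Changes either up or down relative to DMSO; overt cytotoxicity checked by sulforhodamine B staining in parallel wells.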

Assay [9] is described as follows: BSK_LPS_SRB: Viability Assessment in the BioMAP Diversity Plus: LPS Assay (AID 2283079).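 Further: total protein by sulforhodamine B absorbance as a cytotoxicity measure; measured one day after compound addition; fitted in both directions against DMSO so loss or gain of signal counts.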 Particulars: primary human HUVEC with PBMC. In a few lines:
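SRB viability endpoint: cells fixed with 10% TCA, stained with 0.1% SRB, read at 560 nm, 24 h post-dose. HUVEC/PBMC co-culture; signal change in either direction scored relative to DMSO.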

Read-out in the next assay: CD40, CD40 (gene 958)
The experiment in a line: BSK_LPS_CD40: BioMAP Diversity Plus: LPS Assay for CD40 Biomarker Activity (AID 2283076). To be noted: primary human HUVEC with PBMC; actives raise or lower the signal. In a few lines:
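In the LPS system of human endothelial cells with peripheral blood mononuclear cells, CD40 levels were read by ELISA 24 h post-treatment. Signal changes in either direction were fitted against the DMSO baseline, with parallel SRB protein staining.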

The source made the active and inactive calls. How the source made its calls: active means hit-call score of the fitted dose curve at least 0.9, where 1 is the maximum; inactive means score below 0.9.

Chain of E-selectin (Homo sapiens) (P16581 whole entry, looked up): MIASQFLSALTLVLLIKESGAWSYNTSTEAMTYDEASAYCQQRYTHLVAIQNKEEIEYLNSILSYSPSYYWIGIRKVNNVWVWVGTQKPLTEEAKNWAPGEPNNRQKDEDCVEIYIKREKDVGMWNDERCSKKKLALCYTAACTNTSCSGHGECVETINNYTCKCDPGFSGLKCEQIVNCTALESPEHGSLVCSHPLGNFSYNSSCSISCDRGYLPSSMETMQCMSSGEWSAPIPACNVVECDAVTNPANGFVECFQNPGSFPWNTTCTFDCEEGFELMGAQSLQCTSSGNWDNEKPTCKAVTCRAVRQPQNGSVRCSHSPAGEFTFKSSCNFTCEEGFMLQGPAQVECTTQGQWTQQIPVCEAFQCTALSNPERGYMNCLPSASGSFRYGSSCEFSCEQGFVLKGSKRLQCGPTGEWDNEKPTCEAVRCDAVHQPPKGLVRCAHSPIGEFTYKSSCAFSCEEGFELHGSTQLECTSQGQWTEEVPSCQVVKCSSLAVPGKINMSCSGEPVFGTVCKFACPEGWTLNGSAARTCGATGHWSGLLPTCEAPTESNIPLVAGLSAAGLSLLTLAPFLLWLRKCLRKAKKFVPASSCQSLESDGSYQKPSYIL

One may read the AC50 as the midpoint of the concentration-response curve, whichever way the signal moves. `CCC(C)(NC(=O)c1cc(Cl)c(C)c(Cl)c1)C(=O)CCl` (centres undefined): the AC50 is 26.6 µM (active) in assay [1]; 16.6 µM (active) in assay [2]; 20 µM (active) in [3]; 15.9 µM (active) in assay [4]; 7.45 µM (active) in assay [5]; 35.5 µM (active) in [6]. For the same molecule, the figures for the concentration at half-maximal activity (AC50) in assay [7], in [8] and in assay [9] were 10.1 µM (active), 12.2 µM (active) and 20 µM (active), respectively.
As to `Cc1[nH]c(=O)n(C(C)(C)C)c(=O)c1Cl`, the outcome in [1], in [2], in assay [3], in assay [4], in assay [5] and in [6] was inactive. Moreover, the result in assay [7], in [8] and in [9] was inactive.
Regarding `N#CN`, the result in [1], in assay [2], in assay [3], in [4], in [5] and in assay [6] was inactive. Moreover, the outcome in [7], in assay [8] and in assay [9] was inactive.
As for `C#CCN1C(=O)COc2cc(F)c(N3C(=O)C4=C(CCCC4)C3=O)cc21`, the outcome in assay [1], in assay [2], in assay [3], in assay [4], in assay [5] and in assay [6] was inactive. Further, the result in assay [7], in assay [8] and in assay [9] was inactive.
Take `COP(=O)(OC)OC=C(Cl)Cl`: the result in assay [1], in assay [2], in [3], in assay [4], in [5] and in [6] was inactive. Further, the outcome in assay [7], in assay [8] and in assay [9] was inactive.
In the case of `CCc1ccc(C(=O)NN(C(=O)c2cc(C)cc(C)c2)C(C)(C)C)cc1`, the outcome in [1], in assay [2], in [3], in assay [4], in assay [5] and in assay [6] was inactive. Besides, the outcome in assay [7], in assay [8] and in assay [9] was inactive.
As to `O=S1OCC2C(CO1)C1(Cl)C(Cl)=C(Cl)C2(Cl)C1(Cl)Cl` (centres undefined), the AC50 in assay [1] is 29.1 µM (active); in [2], 26.9 µM (active); in assay [5], 15.9 µM (active); in assay [6] it was 30.9 µM (active); with CD40, CD40 (gene 958), 29.2 µM (active); in [7] it was 30.9 µM (active). Also, the AC50 in assay [8] is 33.5 µM (active). In addition, the result in assay [3] was inactive.
Take `O=C(O)COc1ccc(Cl)cc1Cl`: the outcome in assay [1], in assay [2], in [3], in [4], in assay [5] and in [6] was inactive. Further, the outcome in [7], in assay [8] and in assay [9] was inactive.
As for `CNC(=O)CSP(=S)(OC)OC`, the outcome in assay [1], in [2], in assay [3], in [4], in [5] and in [6] was inactive. The outcome in assay [7], in assay [8] and in assay [9] was inactive.
For `O=[N+]([O-])c1c(Cl)c(Cl)c(Cl)c(Cl)c1Cl`, the AC50 in assay [1] is 24.4 µM (active); in assay [2], 29.9 µM (active); in [5], 15.7 µM (active); in [6], 31 µM (active); in assay [7], 31.1 µM (active). The result in assay [3], in assay [4], in [8] and in assay [9] was inactive.
Consider `Cc1cc(C)nc(NC(=O)NS(=O)(=O)c2ccccc2C(=O)OC2COC2)n1`, for which the outcome in [1], in [2], in assay [3], in assay [4], in assay [5] and in assay [6] was inactive. Besides, the outcome in assay [7], in [8] and in assay [9] was inactive.
As to `CC(C)(C)C(O)/C(=C\c1ccc(Cl)cc1Cl)n1cncn1` (centres undefined), the outcome in assay [1] and in assay [3] was inactive. In addition, the concentration at half-maximal activity (AC50) in assay [2] is 33.2 µM (active); in assay [4] it was 34.3 µM (active); in [5], 28.5 µM (active); in assay [6], 32.2 µM (active); in assay [7], 21.9 µM (active); in assay [8] it was 32.4 µM (active). Besides, the AC50 in assay [9] is 31 µM (active).
On to `CNC(=O)Oc1cccc(N=CN(C)C)c1`, for which the outcome in assay [1], in assay [2], in assay [3], in assay [4], in [5] and in assay [6] was inactive. Moreover, the result in assay [9] was inactive. The AC50 in assay [7] and in assay [8] was 20 µM (active) each time.
For the molecule `[2H]C1([2H])[n+]2ccccc2-c2cccc[n+]2C1([2H])[2H]`, the AC50 in [1] was 20 µM (active); in assay [5], 13.3 µM (active); in assay [6], 28.9 µM (active). In addition, the result in assay [2], in [3], in [7], in assay [8] and in [9] was inactive.

The values are drawn from PubChem BioAssay (EPA / NIEHS).
